# An excerpt weighted towards active compounds, which were near 1.5% of everything screened.
# CCHFV vOTU inh: CCHFV vOTU protease inhibition. Pep-AMC fluorescence. inhibition, % at 11.5 µM. 370,000 compounds, 0.55% hits. AID 651958; in the data active = inhibition above about 30%
# RecA intein inh: inhibitors of M. tuberculosis RecA intein splicing. AID 2221. cell-free RecA intein splicing, fluorescence. inhibition, % (concentration not given with the values). 290,000 compounds, 0.75% hits; in the data active = inhibition above about 30%; inconclusive = no clear call, values can overlap the other calls
# Target sequence (P9WHJ3 whole entry, looked up): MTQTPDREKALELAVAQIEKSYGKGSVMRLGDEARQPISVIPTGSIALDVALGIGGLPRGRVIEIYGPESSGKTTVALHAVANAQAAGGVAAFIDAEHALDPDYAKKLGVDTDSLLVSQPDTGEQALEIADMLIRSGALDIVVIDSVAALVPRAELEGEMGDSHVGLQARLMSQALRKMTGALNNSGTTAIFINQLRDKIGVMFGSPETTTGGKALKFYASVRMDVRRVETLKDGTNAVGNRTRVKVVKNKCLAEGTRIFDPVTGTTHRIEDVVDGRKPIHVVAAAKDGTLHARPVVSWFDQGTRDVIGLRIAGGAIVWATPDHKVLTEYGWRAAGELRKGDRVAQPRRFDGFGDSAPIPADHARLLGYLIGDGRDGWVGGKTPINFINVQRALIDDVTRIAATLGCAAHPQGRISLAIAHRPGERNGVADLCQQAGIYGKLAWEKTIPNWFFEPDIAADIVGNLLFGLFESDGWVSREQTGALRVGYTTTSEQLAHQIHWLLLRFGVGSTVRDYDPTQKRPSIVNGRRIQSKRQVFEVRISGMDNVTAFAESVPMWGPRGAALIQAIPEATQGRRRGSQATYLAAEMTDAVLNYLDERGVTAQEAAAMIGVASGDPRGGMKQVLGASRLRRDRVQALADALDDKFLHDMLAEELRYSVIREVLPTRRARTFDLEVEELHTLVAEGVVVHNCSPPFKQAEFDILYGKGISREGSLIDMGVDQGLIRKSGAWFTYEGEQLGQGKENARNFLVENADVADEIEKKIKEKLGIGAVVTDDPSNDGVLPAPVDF
# SARS 3CLpro inh: SARS-CoV 3CLpro protease inhibition; P0C6X7; recombinant SARS-CoV 3CLpro, quenched FRET peptide cleavage; inhibition, % at 6 µM; 290,000 compounds, 0.14% hits; in the data active = inhibition above about 12%
# VHR inh abs: DUSP3 (human) phosphatase inhibition; 290,000 compounds, 0.52% hits; recombinant VHR phosphatase, pNPP absorbance; P51452; inhibition, % at 13.3 µM; in the data active = inhibition above about 50%
# GFP chromo cs: counter-screen GFP chromophore formation inhibition; 2,100 compounds, 83% hits; shares compounds with RecA intein inh; cell-free GFP chromophore formation, fluorescence; EC50, µM; call rule not given here
# Numbers stand for hits; - = inactive; ? = inconclusive; . = no result shown.
SMILES,CCHFV vOTU inh,RecA intein inh,SARS 3CLpro inh,VHR inh abs,GFP chromo cs
c1ccc(Cn2c(SCC3CCCCC3)nnc2-c2cccnc2)cc1,-,.,.,.,.
Nc1[nH]c2cc(C(F)(F)F)ccc2c1C(=O)NC1CCCCC1,-,.,.,.,.
COC(=O)c1c(NC(=O)/C=C/C(=O)O)sc(C)c1-c1ccc(C)c(C)c1,-,63,-,-,38
COc1ccc(CONS(=O)(=O)c2ccc(NC(C)=O)cc2)cc1Cl,-,-,-,-,.
COCC(=O)Nc1cc(C)cn(Cc2c(F)cccc2Cl)c1=O,-,-,-,-,.
COC(=O)[C@]12C[C@H](CC(=O)N3CCC(c4ccccc4)CC3)C(=O)N(CCC3=CCCCC3)C1=C[C@H](C(C)(C)C)O[C@@H]2C,-,.,.,.,.
COc1cccc(-c2onc3ccc(C(=O)/C=C/N(C)C)cc23)c1,-,-,-,-,.
COc1ccc(-c2cc(=O)[nH][nH]2)cc1,-,98,-,-,1.9
O=[N+]([O-])c1ccc(OCCCN2CCC(C(O)(c3ccccc3)c3ccccc3)CC2)c(Cl)c1,-,.,.,.,.
O=C(CCl)Nc1cc(-c2ccccc2)nn1-c1ccccc1,-,62,-,-,40
CC(C)=CCC/C(C)=C/CC/C(C)=C/CC/C(C)=C/CC1=C(C)C(=O)c2ccccc2C1=O,-,-,.,-,.
CC1(C)CC(CC(=O)NC(=S)Nc2ccc([N+](=O)[O-])cc2)C(=O)O1 (stereo not given),-,-,-,-,.
CCCCCCN(C(=O)CCl)c1ccccc1,-,54,-,-,19
O=C(NN=c1c(=O)c2ccccc2c1=O)c1ccccc1,-,91.3,-,-,5.21
CCc1[nH]nc2c1C(C(C)C)C(C#N)=C(N)O2 (stereo not given),-,-,.,-,.
O=c1[nH]ncc2c3ccccc3n(Cc3ccccc3)c12,-,-,-,-,.
CCSc1nnc(NC(=O)c2nc(S(=O)(=O)Cc3ccc(F)cc3)ncc2Cl)s1,-,84.8,-,-,20.7
CCCC(=O)NC(c1cccs1)c1cc([N+](=O)[O-])c2cccnc2c1O (stereo not given),-,-,-,-,.
Cc1cccc(CS(=O)(=O)c2ncc(Cl)c(C(=O)Nc3nnc(C(C)C)s3)n2)c1,.,85.8,-,-,0.856
NS(=O)(=O)c1ccc(N=Nc2ccc(O)c3ncccc23)cc1,-,-,-,-,.
COc1ccc(C2CC3CN(C4CCCCC4)C(=O)C3N2C)cc1 (stereo not given),-,.,.,.,.
CCC(=O)OCCNc1cc(Sc2nccn2C)c2nonc2c1[N+](=O)[O-],-,87.2,-,-,4.79
O=C1C(Cl)=C(N2CCC(C(=O)O)CC2)C(=O)c2ccccc21,.,49.9,-,-,12.8
C[C@@H]1CC=C[C@H]2[C@H]1C(=O)N(Cc1ccccc1)[C@H]2c1ccc(C(F)(F)F)cc1,-,37,.,-,-
O=C(Nc1cccc(OC(=O)c2ccco2)c1)c1ccco1,-,33,-,-,-
SMILES,CCHFV vOTU inh,RecA intein inh,SARS 3CLpro inh,VHR inh abs,GFP chromo cs
CC(C)c1[nH]nc2c1C(c1cccs1)C(C#N)=C(N)O2 (stereo not given),-,62.3,-,-,28.3
CCCc1[nH]nc2c1C(CCC)C(C#N)=C(N)O2 (stereo not given),-,63.9,-,-,34.8
O=[N+]([O-])c1cc(C(F)(F)F)cc([N+](=O)[O-])c1NCCNC(=S)Nc1ccc(Cl)c(Cl)c1,-,30,-,-,-
O=C(CN1C(=O)NC(Cc2c[nH]c3ccccc23)C1=O)Nc1ccc(F)cc1F (stereo not given),-,.,.,.,.
O=c1cc(-c2cccc([N+](=O)[O-])c2)[nH][nH]1,-,96,-,-,11
Cc1nc2ccccc2c2c1C(=O)N(Cc1cccnc1)C2=O,-,53.7,-,-,0.815
COc1ccc(C=NNC(=S)Nc2ccc(F)cc2)cc1OC,-,.,.,.,.
Cc1ccc(-c2cc(NC(=O)CCl)n(-c3ccccc3)n2)cc1,-,73,-,-,33
CCc1cc2c3c(c1)C1(C(=O)N3C(C)(C)C=C2C)C(C#N)=C(N)Oc2[nH]c(=O)[nH]c(=O)c21 (stereo not given),-,78.2,-,-,18.6
CN(C)c1cc(Nc2ccc(O)cc2)c([N+](=O)[O-])c2nonc12,-,-,-,-,.

# Source: PubChem (several laboratories)
